From PubChem BioAssay (Tox21)
Results filed as inconclusive are left out. Calls of active or inactive are those of the source. Unless noted, the call rests on the fitted dose curve.

Assays:
[1] = Nuclear factor erythroid 2-related factor 2/antioxidant responsive element (Nrf2/ARE) small molecule agonists: qHTS cell viability counter screen in human keratinocytes (AID 1919968; active means well fitted curve in the direction sought with a large enough effect in the repeat runs; an effect the other way counts as inactive or inconclusive; further: nearly all actives have a fitted effect of over 55% in size; further: potency means the concentration at half of the fitted maximal effect); settings: KeratinoSens HaCaT ARE cells viability, CellTiter-Fluor, 24 h; series mostly up to 92.4 µM
How it was run: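 HaCaT ARE reporter line, 1,500 cells/well; 5 h settle, 37 C/5% CO2; cpd in DMSO pinned; 23 h exposure; CellTiter-Fluor, 1 h; fluorescence.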

[2] = Nuclear factor erythroid 2-related factor 2/antioxidant responsive element (Nrf2/ARE) small molecule agonists: luciferase reporter gene qHTS assay in human keratinocytes (AID 1919969); settings: KeratinoSens HaCaT ARE-luciferase, luminescence, 24 h; series mostly up to 92.4 µM; further: nearly all actives have a fitted effect of over 35% in size; further: potency means the concentration at half of the fitted maximal effect
[3] = biological target: Gonadotropin-releasing hormone receptor (Homo sapiens) (UniProt P30968); test: Human gonadotropin-releasing hormone receptor (GnRHR) small molecule agonists, calcium flux assay in GnRHR-HEK293 cells (AID 1920063); settings: calcium flux fluorescence, agonist mode; series mostly up to 57.6 µM; further: nearly all actives have a fitted effect of over 35% in size
How it was run: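 GnRHR-HEK293, 1500 cells/well, 18 h 37 C/5% CO2; Ca dye 1 h 37 C; cpd pinned (DMSO), agonist mode; kinetic FL 480/540, 3 min, 1 s reads; 15 conc, n=3.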

[4] = biological target: KiSS-1 receptor (Homo sapiens) (UniProt Q969F8); test: Human kisspeptin (KISS1R) small molecule agonists, calcium flux assay in KISS1R-HEK293 cells (AID 1920064; active means well fitted curve in the direction sought with a large enough effect in the repeat runs; an effect the other way counts as inactive or inconclusive); settings: KISS1R-HEK293, calcium flux fluorescence, agonist; series mostly up to 76.8 µM
How it was run: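 Stable human KISS1R HEK293 line; 18 h plating, 37 C/5% CO2; calcium dye 1 h 37 C; compound pin transfer; kinetic fluorescence Ex/Em 480/540, 3 min.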

[5] = G protein-coupled receptor (GPCR) small molecule agonists, calcium flux assay: HEK293 wild type cell line counter screen (AID 1920065); settings: HEK293 WT calcium flux, fluorescence, agonist mode; series mostly up to 57.6 µM
How it was run: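 Kinetic fluorescence at Ex/Em 480/540, recorded every second over 3 min, served as the read-out after compound addition. Each compound was tested at 15 concentrations in triplicate on cells pre-loaded with calcium dye for 1 h.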

[6] = p53 small molecule agonists, cell-based qHTS assay with human liver microsomes: qHTS cell viability counter screen (AID 1963579); settings: p53RE-bla HCT-116 viability, ATP luminescence, 16 h, HLM; series mostly up to 66 µM; further: nearly all actives have a fitted effect of over 45% in size; further: potency means the concentration at half of the fitted maximal effect
How it was run: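 HLM-supplemented (0.5 mg/mL final) and NADPH-supplemented (0.5 mg/mL final) p53RE-bla cultures, 4,000 cells per well, were dosed with compounds in DMSO for 16 h at 37 C; luminescent ATP detection (CellTiter-Glo, 30 min, room temperature) quantified surviving cells.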

[7] = p53 small molecule agonists, cell-based qHTS assay with rat liver microsomes: qHTS cell viability counter screen (AID 1963580); settings: p53RE-bla HCT-116 + rat microsomes, ATP viability, 16 h; series mostly up to 66 µM; further: nearly all actives have a fitted effect of over 45% in size; further: potency means the concentration at half of the fitted maximal effect
How it was run: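 HCT-116 p53RE-bla, 4,000 cells/well, 5 h pre-incubation; cpd + rat liver microsomes 0.5 mg/mL + NADPH 0.5 mg/mL (final); 16 h, 37 C; CellTiter-Glo, 30 min RT; luminescence.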

[8] = p53 small molecule agonists, cell-based qHTS assay: qHTS cell viability counter screen (AID 1963581); settings: p53RE-bla HCT-116 viability, ATP luminescence, 16 h; series mostly up to 66 µM; further: nearly all actives have a fitted effect of over 45% in size; further: potency means the concentration at half of the fitted maximal effect
How it was run: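 HCT-116 p53RE-bla cells, 4,000/well, plated 5 h before compound pin transfer; 16 h at 37 C; bla substrate 2 h RT; then CellTiter-Glo, 30 min RT, luminescence.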

[9] = biological target: 5-hydroxytryptamine receptor 2A (Homo sapiens) (UniProt P28223); test: 5-hydroxytryptamine receptor 2A (HTR2A) small molecule agonists, cell-based qHTS assay (AID 1963587); settings: HTR2A-CHO cells, calcium flux fluorescence, agonist mode; series mostly up to 76.8 µM; further: nearly all actives have a fitted effect of over 30% in size
How it was run: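 Kinetic calcium-flux fluorescence (2 min, 1 sec intervals) after compound addition in agonist mode. HTR2A-CHO cells were cultured 18 h, then dye-loaded 1 h at 37 C.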

[10] = biological target: Muscarinic acetylcholine receptor M1 (Homo sapiens) (UniProt P11229); test: Cholinergic receptor muscarinic 1 (CHRM1) small molecule antagonists, cell-based qHTS assay (AID 1963588); settings: CHRM1-CHO antagonist mode, calcium flux fluorescence; series mostly up to 61.5 µM; further: nearly all actives have a fitted effect of over 40% in size
How it was run: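 CHRM1-CHO calcium-flux assay, antagonist mode. Cells were seeded 18 h, dye-loaded 1 h at 37 C and given compound for 5 min at RT, then acetylcholine was added at 50nM. FDSS fluorescence was read 3 min; 15 concentrations, three runs.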

[11] = biological target: Muscarinic acetylcholine receptor M1 (Homo sapiens) (UniProt P11229); test: Cholinergic receptor muscarinic 1 (CHRM1) small molecule agonists, cell-based qHTS assay (AID 1963589); settings: CHRM1-CHO cells, agonist mode, calcium flux fluorescence; series mostly up to 76.8 µM; further: nearly all actives have a fitted effect of over 35% in size
How it was run: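 Human M1 in stable CHO line; 18 h plating, 1 h dye load 37 C; cpd added (agonist mode); Ca2+ fluorescence kinetic read, 1 s intervals; 15 conc, 3 runs.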

[12] = cAMP Responsive Elements (CRE) small molecule agonists, cell-based qHTS assay (AID 1963590); settings: CRE-bla HEK293T, beta-lactamase FRET ratio, 3 h; series mostly up to 92.4 µM
How it was run: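 HEK 293T CRE-bla, 2,000 cells/well, 18 h preincubation 37 C/5% CO2; cpds (DMSO) pinned, 3 h; LiveBLAzer B/G FRET substrate, 2 h RT.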

[13] = biological target: Beta-2 adrenergic receptor (Homo sapiens) (UniProt P07550); test: Adrenergic beta2 receptor (ADRB2) small molecule antagonists, cell-based qHTS assay (AID 1963592); settings: CHO-ADRB2 cells, isoproterenol-stimulated cAMP HTRF ratio, 0.5 h; series mostly up to 92.4 µM; further: nearly all actives have a fitted effect of over 50% in size
How it was run: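 Cells (CHO, stable ADRB2 overexpression) incubated 18-20hr at 37C; compounds added from DMSO; agonist mix (1nM isoproterenol, 100uM IBMX, 25uM Ro-20-1724) added; 0.5hr RT; d2-cAMP and anti-cAMP-cryptate added; 1hr RT; 665/615 nm read.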

[14] = biological target: D(2) dopamine receptor (Homo sapiens) (UniProt P14416); test: Dopamine D2 receptor (DRD2) small molecule agonists, cell-based qHTS assay (AID 1963594); settings: HEK293-DRD2 cAMP HTRF, agonist mode, 30 min; series mostly up to 92.4 µM; further: nearly all actives have a fitted effect of over 35% in size
How it was run: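 cAMP accumulation in DRD2-HEK293 cells measured by HTRF after 1 h detection; compounds added 10 min before NKH477 (200nM […]) forskolin-analogue stimulation, 30 min at room temperature, with Ro20-1724 present at 0.1 mM final.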

[15] = biological target: D(2) dopamine receptor (Homo sapiens) (UniProt P14416); test: Dopamine D2 receptor (DRD2) small molecule antagonists, cell-based qHTS assay (AID 1963595; active means well fitted inhibition curve with a large enough effect in the signal ratio in the repeat runs, with a control signal flat; the % refers to the signal ratio); settings: HEK293-DRD2 cAMP HTRF antagonist mode; series mostly up to 92.4 µM
How it was run: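 In this cell-based antagonist screen, compounds act for 10 min at room temperature before a 30 min challenge with 12 nM quinpirole and 200 nM NKH477. cAMP is quantified by HTRF competition in DRD2-HEK293 cells containing 0.1 mM Ro20-1724.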

[16] = biological target: Beta-2 adrenergic receptor (Homo sapiens) (UniProt P07550); test: Adrenergic beta2 receptor (ADRB2) small molecule agonists, cell-based qHTS assay (AID 1963593); settings: CHO-ADRB2 cells, cAMP HTRF, 30 min; series mostly up to 92.4 µM;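 further: CHO cells stably overexpressing human ADRB2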
How it was run: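 CHO cells stably over-expressing ADRB2 were plated overnight at 37C, then dosed with compounds plus a stimulation mix containing 100uM IBMX and 25uM Ro-20-1724 for 0.5hr at room temperature. cAMP was measured by HTRF competition, 1hr.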

[17] = cAMP Responsive Elements (CRE) small molecule antagonists, cell-based qHTS assay (AID 1963591; active means well fitted inhibition curve with a large enough effect in the signal ratio in the repeat runs, not every such curve was filed as active; the % refers to the signal ratio); settings: CRE-bla HEK293T, beta-lactamase FRET ratio; series mostly up to 92.4 µM
How it was run: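 Beta-lactamase reporter read by FRET substrate (LiveBLAzer B/G) after 2 h at room temperature. CRE-bla HEK293T cells had received compound plus 0.25 uM (final) NKH477 for 3 h at 37 °C.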
On the % scale 0 is the no-effect control and ±100 the full control effect.

Gonadotropin-releasing hormone receptor (Homo sapiens), sequence (P30968 whole entry, looked up): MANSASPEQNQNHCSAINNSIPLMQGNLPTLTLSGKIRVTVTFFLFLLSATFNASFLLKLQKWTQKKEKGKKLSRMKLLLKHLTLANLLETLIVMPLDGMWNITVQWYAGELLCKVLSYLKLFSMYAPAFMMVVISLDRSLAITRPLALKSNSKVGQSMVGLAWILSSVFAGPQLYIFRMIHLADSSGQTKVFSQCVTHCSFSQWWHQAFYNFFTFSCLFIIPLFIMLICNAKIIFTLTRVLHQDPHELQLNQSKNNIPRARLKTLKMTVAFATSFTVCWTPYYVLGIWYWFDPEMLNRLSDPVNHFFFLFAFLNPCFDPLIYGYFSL
D(2) dopamine receptor (Homo sapiens), sequence (P14416 whole entry, looked up): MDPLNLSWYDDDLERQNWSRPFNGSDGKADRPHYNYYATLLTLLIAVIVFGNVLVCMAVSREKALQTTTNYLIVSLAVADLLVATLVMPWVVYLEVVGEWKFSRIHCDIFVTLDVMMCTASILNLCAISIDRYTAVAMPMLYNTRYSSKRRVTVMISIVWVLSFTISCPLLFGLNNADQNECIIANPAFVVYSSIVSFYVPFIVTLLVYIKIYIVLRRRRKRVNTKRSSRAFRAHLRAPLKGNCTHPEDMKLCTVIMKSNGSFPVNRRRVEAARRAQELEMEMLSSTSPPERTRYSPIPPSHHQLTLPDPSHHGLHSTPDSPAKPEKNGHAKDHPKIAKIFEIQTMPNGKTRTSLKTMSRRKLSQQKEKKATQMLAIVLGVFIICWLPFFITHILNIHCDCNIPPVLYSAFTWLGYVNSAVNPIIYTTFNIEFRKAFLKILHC
KiSS-1 receptor (Homo sapiens), sequence (Q969F8 whole entry, looked up): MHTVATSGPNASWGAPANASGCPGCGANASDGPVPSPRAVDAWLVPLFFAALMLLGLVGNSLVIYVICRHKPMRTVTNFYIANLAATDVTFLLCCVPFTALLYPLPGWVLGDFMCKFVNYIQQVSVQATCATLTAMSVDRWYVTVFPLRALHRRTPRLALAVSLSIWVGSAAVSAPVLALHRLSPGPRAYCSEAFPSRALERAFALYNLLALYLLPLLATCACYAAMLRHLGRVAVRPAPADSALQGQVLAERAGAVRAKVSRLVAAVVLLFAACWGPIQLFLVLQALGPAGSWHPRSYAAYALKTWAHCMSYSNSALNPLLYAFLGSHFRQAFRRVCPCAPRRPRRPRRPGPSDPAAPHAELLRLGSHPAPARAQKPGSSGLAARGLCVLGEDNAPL
Beta-2 adrenergic receptor (Homo sapiens), sequence (P07550 whole entry, looked up): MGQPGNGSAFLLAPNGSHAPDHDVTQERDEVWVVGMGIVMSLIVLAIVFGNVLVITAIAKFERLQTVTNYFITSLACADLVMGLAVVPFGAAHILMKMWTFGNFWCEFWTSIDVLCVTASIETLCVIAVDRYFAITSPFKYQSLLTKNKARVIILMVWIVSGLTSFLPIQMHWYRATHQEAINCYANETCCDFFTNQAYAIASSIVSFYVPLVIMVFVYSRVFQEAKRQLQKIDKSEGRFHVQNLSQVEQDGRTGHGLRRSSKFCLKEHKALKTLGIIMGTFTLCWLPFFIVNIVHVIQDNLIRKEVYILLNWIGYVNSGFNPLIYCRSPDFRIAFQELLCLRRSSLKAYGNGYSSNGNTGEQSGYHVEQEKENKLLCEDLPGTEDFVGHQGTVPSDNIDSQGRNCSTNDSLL
5-hydroxytryptamine receptor 2A (Homo sapiens), sequence (P28223 whole entry, looked up): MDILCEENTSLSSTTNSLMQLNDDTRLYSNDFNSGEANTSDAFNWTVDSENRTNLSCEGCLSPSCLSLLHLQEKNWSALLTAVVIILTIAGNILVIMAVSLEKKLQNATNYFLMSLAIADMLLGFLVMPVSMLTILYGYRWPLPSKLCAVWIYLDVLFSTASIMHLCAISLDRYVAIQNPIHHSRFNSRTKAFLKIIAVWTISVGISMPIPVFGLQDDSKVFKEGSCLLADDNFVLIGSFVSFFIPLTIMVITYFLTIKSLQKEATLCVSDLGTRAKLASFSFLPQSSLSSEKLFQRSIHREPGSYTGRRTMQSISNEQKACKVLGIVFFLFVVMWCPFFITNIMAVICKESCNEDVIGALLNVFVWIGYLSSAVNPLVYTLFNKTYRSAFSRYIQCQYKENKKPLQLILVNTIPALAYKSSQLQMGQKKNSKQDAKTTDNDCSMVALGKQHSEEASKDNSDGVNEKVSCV
Muscarinic acetylcholine receptor M1 (Homo sapiens), sequence (P11229 whole entry, looked up): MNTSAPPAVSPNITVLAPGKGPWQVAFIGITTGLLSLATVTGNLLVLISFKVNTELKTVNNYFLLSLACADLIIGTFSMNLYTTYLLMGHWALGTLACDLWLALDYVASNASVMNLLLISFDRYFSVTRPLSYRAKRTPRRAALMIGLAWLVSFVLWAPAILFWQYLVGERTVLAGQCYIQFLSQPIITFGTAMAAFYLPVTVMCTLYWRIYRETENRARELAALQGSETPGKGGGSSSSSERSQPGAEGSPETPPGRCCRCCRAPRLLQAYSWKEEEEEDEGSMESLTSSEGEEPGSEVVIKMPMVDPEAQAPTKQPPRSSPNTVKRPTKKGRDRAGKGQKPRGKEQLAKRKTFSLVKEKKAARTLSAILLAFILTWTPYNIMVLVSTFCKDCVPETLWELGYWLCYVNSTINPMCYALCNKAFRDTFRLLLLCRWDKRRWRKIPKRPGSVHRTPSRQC

O=C(O)c1ccc2cc(C(=O)O)ccc2c1
inactive: Potency [1] | Potency [2] | Potency [3] | Potency [4] | Potency [5] | Potency [6] | Potency [7] | Potency [8] | Potency [9] | Potency [10] | Potency [11] | Potency [12] | Potency [13] | Potency [14] | Potency [15]

N=C1N=C(N)c2cc3ccccc3cc21
active: Potency [1] 24.3 µM | Potency [2] 21.7 µM | Potency [6] 45.8 µM | Potency [7] 45.8 µM | Potency [8] 23.6 µM
inactive: Potency [3] | Potency [4] | Potency [5] | Potency [11]

COc1ccnc(CS(=O)c2nc3cc(OC(F)F)ccc3[nH]2)c1OC (centres undefined)
inactive: Potency [1] | Potency [2] | Potency [3] | Potency [4] | Potency [5] | Potency [6] | Potency [7] | Potency [8] | Potency [12] | Potency [13] | Potency [16] | Potency [14] | Potency [15]

NCCCN1CCOCC1
inactive: Potency [1] | Potency [2] | Potency [3] | Potency [4] | Potency [5] | Potency [6] | Potency [7] | Potency [8] | Potency [9] | Potency [10] | Potency [11] | Potency [12] | Potency [17] | Potency [13] | Potency [14] | Potency [15]

Cc1c(F)c(N2CCNC(C)C2)cc2c1c(=O)c(C(=O)O)cn2C1CC1 (centres undefined)
inactive: Potency [1] | Potency [2] | Potency [3] | Potency [4] | Potency [5] | Potency [6] | Potency [7] | Potency [8] | Potency [13] | Potency [16] | Potency [14] | Potency [15]

C[C@H]1COc2c(C3(N)CC3)c(F)cc3c(=O)c(C(=O)O)cn1c23
inactive: Potency [1] | Potency [2] | Potency [3] | Potency [4] | Potency [5] | Potency [6] | Potency [7] | Potency [8] | Potency [9] | Potency [10] | Potency [11] | Potency [17] | Potency [13] | Potency [14] | Potency [15]

O=C(O)CO
inactive: Potency [1] | Potency [2] | Potency [3] | Potency [4] | Potency [5] | Potency [6] | Potency [7] | Potency [8] | Potency [12] | Potency [17] | Potency [13] | Potency [15]

Cc1onc(-c2ccccc2)c1-c1ccc(S(N)(=O)=O)cc1
inactive: Potency [1] | Potency [2] | Potency [3] | Potency [4] | Potency [5] | Potency [6] | Potency [7] | Potency [8] | Potency [12] | Potency [17] | Potency [13] | Potency [16] | Potency [14] | Potency [15]

CC1CN(c2cc3c(cc2F)c(=O)c(C(=O)O)cn3-c2ccc(F)cc2F)CCN1 (centres undefined)
inactive: activity change, negative = cytotoxicity [1] 6.63% [at 8.39 µM] | activity, positive = activation [2] 4.55% [at 8.39 µM] | activity change [3] -0.555% [at 5.22 µM, stronger effect = higher value] | activation [4] 3.09% [at 6.97 µM] | activation [5] 0.9% [at 5.23 µM] | activity change, negative = cytotoxicity [6] 1.1% [at 5.99 µM] | activity change, negative = cytotoxicity [7] -0.821% [at 5.99 µM] | activity change, negative = cytotoxicity [8] 22.9% [at 5.99 µM] | activation [12] -2.24% [at 8.39 µM] | activation [16] 1.31% [at 8.39 µM] | activation [14] -7.78% [at 8.39 µM] | activity change, negative = inhibition [15] -0.708% [at 8.38 µM]

CN(Cc1ccc(C(C)(C)C)cc1)Cc1cccc2ccccc12
inactive: Potency [2] | Potency [3] | Potency [4] | Potency [5] | Potency [6] | Potency [7] | Potency [8] | Potency [17] | Potency [13] | Potency [16] | Potency [14]
active: Potency [1] 11.9 µM

O=C1CCc2cc(OCCCCc3nnnn3C3CCCCC3)ccc2N1
inactive: Potency [1] | Potency [2] | Potency [3] | Potency [4] | Potency [5] | Potency [6] | Potency [7] | Potency [8] | Potency [16] | Potency [14]

CCC(C)OC(C)CC (centres undefined)
inactive: Potency [1] | Potency [2] | Potency [3] | Potency [4] | Potency [5] | Potency [6] | Potency [7] | Potency [8] | Potency [9] | Potency [10] | Potency [11] | Potency [17] | Potency [16] | Potency [14]
